According to the supplement of paper PMC4962491:
± gives the standard deviation of the averaged measurements.

System: FaDu
Assay: mitochondrial oxygen consumption rate normalised to cell number, Z score vs plate DMSO wells; higher = higher oxygen consumption (negative = OCR reduction)
Conditions: treatment time 24 h, assay medium: 5 mM glucose, 5 mM pyruvate, 4 mM glutamine
Method: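 Secondary screen: FaDu cells were incubated 24 h with the top 130 primary hits at 0.08, 0.4, 2 or 10 uM. Mitochondrial-specific OCR (basal minus antimycin A) was measured on a Seahorse XF96 in medium with 5 mM glucose, 5 mM pyruvate and 4 mM glutamine and normalised to Hoechst cell number. OCR score = (OCR - mean of plate DMSO wells) / SD of plate DMSO wells. Three repeats.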
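Further: compound exposure in DMEM (4 mM L-glutamine, 5 mM glucose), antimycin A injected at 2 µM after the basal reading and its residual OCR subtracted from basal.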

| Compound | mitochondrial oxygen consumption rate normalised (0.08 µM) | mitochondrial oxygen consumption rate normalised (0.4 µM) | mitochondrial oxygen consumption rate normalised (2 µM) | mitochondrial oxygen consumption rate normalised (10 µM) |
| --- | --- | --- | --- | --- |
| COc1cc([C@@H]2c3cc4c(cc3[C@H](O)[C@H]3COC(=O)[C@H]23)OCO4)cc(OC)c1OC | -0.539 ± 1.6 | -0.043 ± 0.98 | 0.427 ± 0.56 | -0.617 ± 1.2 |
| CC[C@H]1CN2CCc3cc(OC)c(OC)cc3[C@@H]2C[C@@H]1C[C@H]1NCCc2cc(OC)c(OC)cc21 | -2.43 ± 0.17 | -3.08 ± 0.73 | -9.68 ± 0.42 | -11.8 ± 0.41 |
| CCCCCCCCCCCCCCCC[n+]1ccccc1 | -1.4 ± 1.2 | -7.98 ± 1.3 | -12.98 ± 0.12 | – |
| CCN1C[C@]2(COC)[C@H](O)C[C@H](OC)[C@@]34[C@@H]5C[C@@]6(O)[C@H](OC(=O)c7ccccc7)[C@@H]5[C@@](OC(C)=O)([C@@H]([C@H](OC)[C@H]23)[C@@H]14)[C@@H](O)[C@@H]6OC | -1.27 ± 0.64 | 0.916 ± 0.68 | -0.205 ± 0.67 | -1.19 ± 2.6 |
| C=C1C[C@@H]2[C@H](CC[C@]3(C)C(=O)CC[C@@H]23)[C@@]2(C)C=CC(=O)C=C12 | -0.364 ± 0.53 | 1.24 ± 0.73 | -0.149 ± 1 | 0.548 ± 0.94 |
| COc1ccc(Cc2nccc3cc(OC)c(OC)cc23)cc1OC | 0.452 ± 1 | 1.06 ± 1.4 | 0.739 ± 0.59 | -0.208 ± 3.2 |
| CC(=O)O[C@H]1C[C@H](O[C@H]2[C@@H](O)C[C@H](O[C@H]3[C@@H](O)C[C@H](O[C@H]4CC[C@@]5(C)[C@H](CC[C@@H]6[C@@H]5C[C@@H](O)[C@]5(C)[C@@H](C7=CC(=O)OC7)CC[C@]65O)C4)O[C@@H]3C)O[C@@H]2C)O[C@H](C)[C@H]1O[C@@H]1O[C@H](CO)[C@@H](O)[C@H](O)[C@H]1O | -0.88 ± 0.81 | -3.22 ± 1.3 | – | – |
| O=c1[nH]c2ccccc2n1C1CCN(CCCC(c2ccc(F)cc2)c2ccc(F)cc2)CC1 | 0.0686 ± 1.5 | 0.719 ± 0.8 | -0.247 ± 1 | -2.41 ± 0.47 |
| CC(C)[N+](C)(CCC(C(N)=O)(c1ccccc1)c1ccccc1)C(C)C | -0.746 ± 1.7 | 0.934 ± 0.43 | 0.355 ± 1.3 | -0.361 ± 2 |
| S=C=NCc1ccccc1 | 0.549 ± 1.3 | 1.06 ± 1.3 | 0.157 ± 2.2 | – |
| CC(=O)Oc1ccc(Cl)c2cccnc12 | 1.68 ± 0.74 | 1.4 ± 1.5 | 1.41 ± 0.58 | -4.99 ± 1.8 |
